Most compounds without a hit are left out; they make up all but 2.4% or so of the library.
APOBEC3G inh: blocks human APOBEC3G single-stranded DNA deamination; recombinant A3G, ssDNA deamination FAM/TAMRA fluorescence; hit rate 0.28% among 330,000; AID 493012; Q9HC16; inhibition, % at 20 µM;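 active = inhibition of at least 40% at 20 µM, with no more than 30% in the related APOBEC3A deaminase screen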;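 note: plate controls were DMSO wells with A3G for no effect and wells lacking A3G enzyme for full effect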
CendR NRP1 mod: modulators of CendR peptide binding to human neuropilin-1; hit rate 0.85% among 360,000; AID 602438; FAM-RPARPAR peptide binding to NRP-1, fluorescence polarization; inhibition, % at 25 µM; O14786;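 active = inhibition or corrected inhibition above about 18%, plus a signal ratio from 0.5 to 1.5, limit read from the data, passing the limit was not always enough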
ADAM17 inh: inhibitors of human ADAM17; inhibition, % at 6.95 µM; P78536; AID 720648; hit rate 0.83% among 370,000; recombinant ADAM17, EDANS/DABCYL FRET peptide cleavage;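 active = inhibition above the mean of compounds lying between control limits plus 3 SD, set per campaign, cut at about 8.5% in these data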;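 note: 0% = DMSO-only wells as the low control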
APOBEC3A inh: inhibitors of human APOBEC3A DNA deaminase; recombinant A3A, FAM/TAMRA ssDNA deamination fluorescence; inhibition, % at 20 µM; hit rate 0.41% among 330,000;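 active = at least 40% inhibition at 20 µM here, with at most 30% in a related deaminase screen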;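 note: plate controls were A3A with DMSO for no effect and wells lacking A3A enzyme for full effect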
ADAM10 inh: inhibitors of human ADAM10; O14672; recombinant ADAM10, EDANS/DABCYL FRET peptide cleavage, 3 h; inhibition, % at 7 µM; hit rate 0.62% among 370,000; AID 720582;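 active = inhibition above a per-campaign cutoff equal to the mean of compounds falling between control-based bounds plus 3 SD, cut at about 20% in these data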;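 note: 0% = DMSO wells while the 100% control is not disclosed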
Target sequence (O14672 214-748 limits assumed): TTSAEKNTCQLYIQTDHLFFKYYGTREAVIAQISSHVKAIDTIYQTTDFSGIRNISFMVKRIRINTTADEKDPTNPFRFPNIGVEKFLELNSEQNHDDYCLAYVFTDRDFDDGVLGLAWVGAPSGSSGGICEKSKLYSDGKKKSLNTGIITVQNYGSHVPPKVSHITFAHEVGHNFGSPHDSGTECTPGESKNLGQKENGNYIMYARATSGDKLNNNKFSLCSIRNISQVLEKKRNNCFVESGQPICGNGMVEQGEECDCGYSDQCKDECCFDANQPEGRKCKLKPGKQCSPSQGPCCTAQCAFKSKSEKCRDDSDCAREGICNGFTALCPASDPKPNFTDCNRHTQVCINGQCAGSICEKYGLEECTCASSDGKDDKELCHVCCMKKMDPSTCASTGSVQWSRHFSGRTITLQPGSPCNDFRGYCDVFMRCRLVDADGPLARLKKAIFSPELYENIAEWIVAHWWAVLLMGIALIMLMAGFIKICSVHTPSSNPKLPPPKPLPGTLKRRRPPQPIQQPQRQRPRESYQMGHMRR
* hit, by the source's call; / = no result shown; ! = not active in a repeat.

SMILES	APOBEC3G inh	CendR NRP1 mod	ADAM17 inh	APOBEC3A inh	ADAM10 inh
C#CCN1CC(N(C)CCOC(=O)CCCc2ccccc2)CS1(=O)=O (stereo not given)	/	/	-3.2	/	-2.5
Cc1ccc(C2CC2c2n[nH]c(=S)n2-c2ccc(C)cc2)cc1 (stereo not given)	-6.7	3.2	0.7	-3.8	13.5
CC1CCN(CCCNC(=O)c2ccc(CS(=O)(=O)Cc3ccccc3F)o2)CC1	/	-14.7	-3.5	/	2.1
CC(C)NS(=O)(=O)c1ccc2c(c1)oc(=O)n2C	-12.0	21.9*	0.2	-3.0	-12.4
CC1CCN(CC(=O)Nc2ccccc2-c2ccccc2)CC1	-8.5	36.3*	-4.7	-2.6	-0.2
Cc1ccccc1CNC1CCC12CCC(c1ccccc1)CC2 (stereo not given)	/	/	-0.7	/	2.8
O=[N+]([O-])c1ccc(Cl)c2c1C1C=CCC1C(c1ccccn1)N2 (stereo not given)	12.9	28.5*	2.4	14.3	-6.1
CCOc1ccc(S(=O)(=O)Nc2ccc(C(=O)NCC(C)(C)N3CCOCC3)cc2)cc1	-5.4	21.4*	0.8	-3.3	10.4
COc1ccc(Cl)cc1NC(=O)C/C(C)=N/NC(=O)CCc1ccccc1	-9.0	-4.0	-1.4	-4.3	2.9
COc1ccccc1CNC(=O)C/C(C)=N/NC(=O)Cc1ccc(OC)c(OC)c1	-5.8	-1.6	-0.7	-3.1	4.2
O=C(CC(=O)c1ccccc1)Nc1ccc([N+](=O)[O-])cc1	/	25.4*	-3.9	/	-5.3
O=C(Nc1ccccc1)C1=C[C@@H](c2ccccc2)C[C@@H](OCc2ccc(CO)cc2)O1	-2.5	-13.6	2.1	1.2	6.4
Cc1nn(CCC(=O)NNC(=O)NCc2ccccc2)c(C)c1[N+](=O)[O-]	/	/	-1.2	/	-7.3
CC(C)(C)OC(=O)NCCCC[C@H](NC(=O)c1[nH]cnc1C(=O)N[C@@H](Cc1ccccc1)C(=O)OC(C)(C)C)C(=O)OC(C)(C)C	-4.2	9.5	1.4	-2.2	1.4
Cc1ccc(O)c(C(=O)c2cnc3c(c2)COc2ccccc2-3)c1	-2.0	26.1*	-1.4	0.7	2.6
CCCN1C(=O)c2n[nH]c(C(C)C)c2C1c1cccc(C(F)(F)F)c1 (stereo not given)	/	/	-3.0	/	-1.9
CCOC(=O)C(=CNc1ccc(N2CCCCC2)c(S(=O)(=O)Nc2ccccc2OC)c1)C(=O)OCC	/	35.6*	-8.3	/	-8.5
COC(=O)[C@@]12CCCCN1[C@H](c1ccc(-c3ccc4c(c3)OCO4)cc1)[C@H]1C(=O)N(C)C(=O)[C@H]12	-4.6	29.7*	-0.3	-2.1	0.0
CC(=O)CSc1nnc(-c2ccc(S(=O)(=O)N3CCCC3)cc2)n1C	-0.7	25.2*	-6.7	1.0	-4.6
CN(Cc1ccc(F)cc1)C(=O)c1cccc(OC2CCN(C3CCCC3)CC2)c1	-8.6	26.1*	-3.9	4.5	-8.7
Cc1cnccc1CNC(=O)CC1C(=O)NCCN1CC(C)(C)C (stereo not given)	9.3	26.5*	-3.2	2.3	-3.5
O=C(COC(=O)CCSc1ccccc1)Nc1ccc(F)cc1Cl	1.5	8.5	7.3	-2.1	6.8
Oc1c(C(Nc2cccc(C(F)(F)F)c2)c2ccncc2)ccc2cccnc12 (stereo not given)	0.7	-4.4	45.1*	-1.8	12.3
COC(=O)c1c(C(=O)OC)c(-c2ccc(Cl)c(Cl)c2)n2c1CCC2	-4.4	22.6*	/	0.7	/
CC(=O)Nc1cc(C(=O)O)ccc1S(=O)(=O)c1ccc(C)cc1	-8.1	-9.1	-12.8	2.7	-32.3
SMILES	APOBEC3G inh	CendR NRP1 mod	ADAM17 inh	APOBEC3A inh	ADAM10 inh
CCn1c2ccccc2c2cc(C=Nn3c(-c4ccccc4C)n[nH]c3=S)ccc21	/	/	-1.5	/	-18.3
O=C(N/N=C/c1cccc2ccccc12)c1cc(C2CC2)[nH]n1	-0.3	22.1*	-5.5	1.0	-5.3
COC(=O)c1sccc1NC(=O)c1ccnn1C	-4.7	24.9*	-6.7	-5.1	-1.8
COCCCNS(=O)(=O)c1ccc2c3c(cccc13)C(=O)S2	-9.3	29.2*	-67.4	-5.1	-228.3
COC(=O)/C=C1\C(=O)N(c2nc3ccccc3s2)C(=S)N1c1ccc(F)cc1	-8.1	27.2*	4.0	-6.6	-5.5
C=CCN=C1NC(c2ccccc2)C(C(=O)OC)=C(C)N1C (stereo not given)	/	/	0.2	/	-5.7
Cc1c(Cl)cccc1NC(=S)NCc1cccn1C	-8.2	28.3*	-2.7	-4.3	-5.5
CCN(CC)C(=O)CC[C@H]1CC[C@]2(CCCN(Cc3nccn3C)C2)O1	/	/	-1.5	/	-0.7
COc1cccc(CNC(=O)[C@H]2CCCN2C(=O)[C@H]2CCCN2C(=O)c2c(F)cccc2F)c1	/	/	-4.6	/	-11.1
O=C(c1ccccn1)N1CCN(S(=O)(=O)c2ccccc2)CC1	-12.4	24.0*	-5.5	-7.1	-11.1

Screening data: PubChem BioAssay, several laboratories
